Screening results deposited in PubChem by Sanford-Burnham Center for Chemical Genomics.
An excerpt weighted towards active compounds, which were near 2.6% of everything screened.
PHOSPHO1 inh: PHOSPHO1 (human) inhibition | Q8TCT1 | recombinant PHOSPHO1, absorbance phosphatase assay | inhibition, % at 13.3 µM | 290,000 tested, 1.1% active | AID 1565; in the data active = inhibition above about 60%
Target sequence (Q8TCT1 whole entry, looked up): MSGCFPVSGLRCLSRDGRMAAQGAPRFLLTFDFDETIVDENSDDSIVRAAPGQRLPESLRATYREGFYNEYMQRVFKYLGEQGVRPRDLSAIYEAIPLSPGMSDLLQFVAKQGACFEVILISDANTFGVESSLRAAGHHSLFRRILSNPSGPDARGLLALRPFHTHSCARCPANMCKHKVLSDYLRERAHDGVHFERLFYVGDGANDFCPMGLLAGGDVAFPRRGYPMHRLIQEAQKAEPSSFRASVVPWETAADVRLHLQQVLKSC
eIF4H inh: inhibitors of RNA binding by human eIF4H | inhibition, % at 35 µM | 290,000 tested, 0.94% active | eIF4H fluorescence polarization binding assay | Q15056;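 also: calls also rest on retests at 20 µM and on dose response follow-up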
PABP FP inh: blocks human PABP binding to poly(A) RNA; P11940; fluorescence polarization; inhibition, % at 35 µM; 290,000 tested, 1% active; AID 2014;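 also: calls also rest on retests at 20 µM and on dose response follow-up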
MLLE-PAM2 inh: blocks PAM2 peptide binding to the PABP1 MLLE domain; 360,000 tested, 0.36% active; GST-MLLE / FITC-PAM2 fluorescence polarization; AID 588489; inhibition, % at 20 µM; P11940; in the data active = inhibition above about 35%, passing the limit was not always enough;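 also: plate controls were DMSO wells with GST-MLLE for no effect and wells lacking GST-MLLE protein for full effect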
CRFR2-BP antag: blocks CRF-induced signaling of the CRF-BP/CRF-R2 complex | HEK293 CRF-R2/CRF-BP, CRF-induced calcium fluorescence | inhibition, % at 11.8 µM | 350,000 tested, 0.59% active | AID 588475;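 active = inhibition of the ligand-induced calcium signal above about 50% at the single tested concentration, limit read from the data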
Active calls of the source: *; ? = inconclusive; / = no result shown; + = active, no number. Unless noted, no rule for the calls is given here.

SMILES	PHOSPHO1 inh	eIF4H inh	PABP FP inh	MLLE-PAM2 inh	CRFR2-BP antag
Cc1ccc(NC(=O)/C(=C\c2ccc([N+](=O)[O-])cc2)NC(=O)c2ccccc2)cc1	11.2	-9.9	-5.6	-10.2	20.6
C=C(C)c1cc2c(ccc3ccc(=O)oc32)o1	/	/	/	-14.1	-2.1
CCc1n[nH]c(=S)n1/N=C/c1ccc2c(c1)OCO2	102.6*	-12.3	-9.2	-15.6	8.8
CC(C)(C)NC(=O)CCN(/N=C/c1ccc([N+](=O)[O-])o1)C1=NS(=O)(=O)c2ccccc21	-15.4	82.1*	-6.2	-27.9	11.6
COC(=O)/C=C1\SC(=NC(=O)c2ccc(C)cc2)NC1=O	32.5	32.1	-5.8	40.1*	1.4
N#Cc1c(NC(=O)c2ccncc2)sc2c1CCC2	31.2	50.6*	6.8*	7.0	7.8
Cc1nc2cc(C(=O)O)ccc2s1	3.6	-14.8	8.1	39.2*	3.3
CC1=C(C(=O)Nc2ccccc2)C(c2ccco2)C(C#N)=C(SCC(=O)Nc2cccc(C)c2C)N1 (stereo not drawn)	14.0	2.1	3.4	1.1	2.3
COC1=C(c2ccccc2)C(=O)c2ccccc2C1=O	-10.6	0.6	-3.0	49.4*	14.2
COc1cc(NC(=O)CCl)ccc(=O)c1	/	/	/	29.0	0.8
O=C(NCc1ccc(Cl)c(Cl)c1)c1cc(C2CCCCN2C(=O)OCCF)on1 (stereo not drawn)	/	/	/	8.8	/
COc1cc(C(CC(=O)N2CCCC2)c2c(OC)cc(OC)c3c(-c4ccccc4)cc(=O)oc23)cc(OC)c1OC (stereo not drawn)	4.0	78.2*	53.4*	-3.3	33.1
Cc1ccc(NC(=O)c2sc3nc4c(c(-c5ccco5)c3c2N)CCC4)cc1	59.2	82.0*	52.9*	-9.5	-0.4
CC1=NN(c2ccccc2)C(=O)/C1=C\c1ccc(Oc2ccc([N+](=O)[O-])cc2[N+](=O)[O-])cc1	-5.2	-5.9	-2.8	0.6	-26.7
CCCc1nc2c(C)cc(Br)cn2c1Cc1ccccc1C(F)(F)F	/	/	/	-9.7	/
COc1ccc(-c2nnn(CC(=O)N(Cc3cccs3)C(C)C(=O)NCCC(C)C)n2)cc1OC (stereo not drawn)	3.4	-10.8	-8.1	-4.1	-30.1
Oc1[nH]c(=S)sc1C=C1N=c2ccccc2=N1	24.6	-7.7	6.6	-17.3	5.5
COC(=O)Cc1ccc(OC2(C)CCN(Cc3ccccc3)C2)cc1 (stereo not drawn)	/	/	/	-14.5	/
Nc1c(N(CCCO)C(=O)CCCN2C(=O)c3cccc4cccc(c34)C2=O)c(=O)[nH]c(=O)n1Cc1ccccc1	/	/	/	-1.7	-1.7
CC1=C(C(=O)N(C)C)CC(CC(=O)NCc2cccc3ccccc23)C(=O)N1Cc1ccc(F)cc1 (stereo not drawn)	/	/	/	-0.5	/
COC(=O)c1ccccc1N=C(SC)N(C)C	93.7*	6.9	30.4	-59.6	-3.2
CCOC(=O)c1c(CC(C)C)csc1NC(=O)c1ccccc1C(=O)O	11.6	-5.2	0.4	-5.1	12.7
COc1ccc(/C=C(/NC(=O)c2ccccc2)C(=O)N/N=C/c2ccncc2)c(OC)c1	-2.0	+	69.7	-11.2	-0.7
O=C(O)CSc1cc(NS(=O)(=O)c2ccc(Cl)cc2)c2ccccc2c1O	-23.3	-2.3	15.7	39.8*	20.1
CCOC(=O)Cc1csc(NC(=O)/C=C/c2cccc(Br)c2)n1	28.0	+	61.3*	-19.5	-15.4
SMILES	PHOSPHO1 inh	eIF4H inh	PABP FP inh	MLLE-PAM2 inh	CRFR2-BP antag
CCCn1c(CN2CCN(C(=O)OCC)CC2)nc2c1c(=O)n(C)c(=O)n2C	-24.1	-3.0	-2.7	1.6	4.1
CCc1cc(C(=O)OC)c(NC(=O)CC2Nc3cc(C)c(C)cc3NC2=O)s1 (stereo not drawn)	-5.2	0.2	0.7	-32.1	-49.7
CC(C)C[C@@H](CNCC(=O)[C@H](Cc1c[nH]c2ccccc12)NC(=O)c1[nH]cnc1C(=O)N[C@@H](C)CN)NC(=O)c1nc[nH]c1C(=O)N[C@@H](C)C(=O)O	/	/	/	-10.1	-8.4
COc1cccc(CN2CCN(C(=O)C3CCC(=O)N(C4CCCC4)C3)CC2)c1 (stereo not drawn)	22.6	-15.8	-2.6	-8.5	4.0
CN1CCN(C(=O)C[C@@H]2C[C@H]3c4cc(NC(=O)c5cccnc5)ccc4O[C@H]3[C@H](CO)O2)CC1	/	/	/	-1.4	3.8
COC(=O)c1c(NC(=O)CC2Nc3cc(C)c(C)cc3NC2=O)sc(C)c1C (stereo not drawn)	-6.4	86.5*	0.2*	-72.3	-22.4
O=C(O)c1cccc(N2C(=O)c3cccc4cccc(c34)C2=O)c1	18.9	-5.2	-3.9	11.6	-6.6
O=C(CSc1nc(Cc2ccccc2)nc2ccccc12)Nc1ccc2c(c1)OCCO2	-1.6	4.6	-1.2	37.8*	4.1
CCc1nc2ccc(C(=O)N3CCN(c4ccccc4)CC3)cc2nc1CC	33.2	-9.1	-7.5	-10.8	5.1
CC(=O)c1c(C)oc2ccc(NS(=O)(=O)c3ccc(O)c(C(=O)O)c3)cc12	3.6	-6.6	10.4	-9.2	-9.1
CCOC(=O)C(C(=O)Nc1ccccn1)C1CCCCC1 (stereo not drawn)	70.2*	-7.0	37.1	-107.2	-5.2
S=c1[nH]cc2cnccn12	/	/	/	69.5*	-11.2
CCN(CC)c1ccc(C(=S)N2CCN(c3ccccc3)CC2)cc1	74.0*	11.1	18.6	22.5	24.6
CCOC(=O)C1Nc2ccc(Br)cc2C2C=CCC12 (stereo not drawn)	-13.6	19.0	3.2	2.5	-6.4
O=C1c2cc3c(cc2CCC1c1ccc2c(c1)OCO2)OCO3 (stereo not drawn)	/	/	/	-1.4	-7.9
COC(=O)c1csc(-c2ccc(CO)o2)n1	/	/	/	5.4	/
COCCn1c(-c2ccc(Cl)cc2)cnc1SCC(=O)NCc1cccs1	73.5*	-4.0	-1.4	-24.2	21.8
COC(=O)C1=C(C)N(Cc2ccccc2)C(=O)N[C@H]1CCc1ccccc1	/	/	/	14.8	81.8*
CCc1sc(C(=O)NCCc2ccc(S(N)(=O)=O)cc2)cc1Br	-13.8	11.4	-0.7	-1.6	61.3*
O=C(Nc1cccc(C(F)(F)F)c1)c1ccc2nc(-c3ccco3)c(-c3ccco3)nc2c1	23.8	74.8*	31.1*	-14.4	0.0
CCc1nc2ccc(C(=O)Nc3cccc(NS(C)(=O)=O)c3)cn2c1N(CC)Cc1cccc(Br)c1	/	/	/	-4.5	/
CN1CCN(S(=O)(=O)NC[C@H]2O[C@@H](n3cnc4c(N)ncnc43)[C@H](O)[C@@H]2O)CC1	/	/	/	0.8	10.7
O=C(O)CC(SCC(=O)Nc1ccccc1)C(=O)O (stereo not drawn)	22.8	0.2	-6.7	0.0	-10.3
Cc1ccc([C@H]2C[C@@H](O)[C@H](n3cc(C4CC4)nn3)CN2CC2CCCCC2)cc1	/	/	/	-3.9	-11.1
Cc1ccc2c(c1)N(S(=O)(=O)c1ccc(F)cc1)C(C(C)(C)C)CO2 (stereo not drawn)	14.3	-3.1	-5.8	-2.4	11.4
Cc1c(C(=O)NN2CCOCC2)cccc1[N+](=O)[O-]	/	/	/	0.6	-8.2
COc1ccc(-c2csc(C(C)(O)c3cccnc3)n2)cc1 (stereo not drawn)	/	/	/	2.1	/
O=C1CCCC2=C1C(c1ccco1)Nc1ccc3ccccc3c12 (stereo not drawn)	8.5	80.5*	84.1*	-3.7	-7.3
CCOC(=O)C1(C)CCCN(C(=O)c2cc(C)oc2C)C1 (stereo not drawn)	/	/	/	-2.1	/
COc1ccc(/C=C2\SC(N)=NC2=O)cc1Br	20.1	8.4	4.1	-7.9	-1.2
